Potency data for 40 compounds are collected here from PubChem BioAssay AID1224853 (National Center for Advancing Translational Sciences (NCATS), 2016).

Records with an inconclusive call do not appear. Where a call stands in place of a potency, no number is given. The source made the active and inactive calls. Calls follow the shape of the dose curve; as a rule, active = well fitted inhibition curve with a large enough effect; inconclusive = small, poorly fitted or top-dose-only effect; inactive = no such curve, though single readings can be large or run the other way.

A short description of the test: Confirmation assay for measurement of the activity of small molecule inhibitors on Zika virus induced Caspase-3 activity in human astrocytoma cells. To be noted: SNB-19 ZIKV-induced caspase-3/7, luminescence, 6 h; series mostly up to 46.1 µM. An excerpt: National Center for Advancing Translational Sciences [NCATS] Johns Hopkins University School of Medicine Florida State University Assay Overview: Increase in the Caspase-3 activity indicates an activation of apoptosis cell death pathway caused by Zika virus infection in certain types of neuronal cells including human neural progenitor cells (hNPCs), astrocytes, and astrocytoma cell line (SNB-19). This cell-based caspase-3 activity assay measures the increased caspase-3 activity in the astrocytoma cell line (SNB-19) after a 6-hour Zika virus infection with a luminescence readout. A decrease in the luminescence signal in this assay by small molecule treatment indicates an inhibitory effect of that small molecule on the Zika virus induced caspase-3 activity that may correlate with its effect on reduction of Zika virus caused cell death.
Assay Protocol Summary: The medium for SNB-19 cells is composed of RPMI 1640 (ATCC, Cat.# 30-2001), 10% fetal bovine serum (FBS) (GE healthcare Life Sciences, Cat.# SH30071.03), and 1% Pen/Strep (Gibco, Cat.# 15140-122). A Caspase-Glo 3/7 assay kit (catalog number G8092; Promega, Madison, WI) was used to detect caspase-3 activity induced by Zika virus infection in human cells. The reagent mixture was reconstituted as described in the protocol from the manufacturer. Polystyrene tissue culture treated and PDL coated white plates were obtained from Greiner Bio-One (Monroe, NC). Cells were seeded in 384- or 1536-well assay plates and cultured at 37 C with 5% CO2 for 16 to 20 hours. The typical cell seeding density in the 1536-well plate assay is 250 cells/well in 3ul medium for SNB-19 cells in tissue culture treated plates. Compounds were added to cells and incubated for one hour before addition of ZIKV solution to cells (2 FFU/cell). After incubation at 37 C with 5% CO2 for 6 hours, the reagent mixture of Caspase-Glo 3/7 assay kit was added to each well, followed by incubation at room temperature for 30 minutes. The luminescence intensity of the assay plates was measured using a ViewLux plate reader (PerkinElmer). Data were normalized by using the cell-containing wells without ZIKV as a negative control (0% induction of caspase 3/7 activity) and wells containing ZIKV infected cells (Caspase-3 activity induced) as a positive control (100% induction of caspase 3 activity). The percentage inhibitions of the increased Caspase-3 activity by small molecule inhibitors were then calculated.
As to `OCc1ccc(-c2ccc(-c3ccc(CO)s3)o2)s1`, the Potency is 0.218 µM (active).

As for `NC(N)=NN=C(/C=C/c1ccc([N+](=O)[O-])o1)/C=C/c1ccc([N+](=O)[O-])o1`, the Potency entry was “inactive”.

For `Cc1cc(O)c2ccccc2c1O`, the Potency result was “inactive”.

In the case of `COc1cccc(-c2ccc(NC(=O)C3=C(C(=O)O)CCC3)c(F)c2)c1`, the Potency is 3.46 µM (active).

`CO[C@H]1C(=O)[C@]2(C)[C@@H](OC)C[C@H]3OC[C@@]3(OC(C)=O)[C@H]2[C@H](OC(=O)c2ccccc2)[C@]2(O)C[C@H](OC(=O)[C@H](O)[C@@H](NC(=O)OC(C)(C)C)c3ccccc3)C(C)=C1C2(C)C`: the Potency result was “inactive”.

With `Nc1ccc(O)c(C(=O)O)c1`, the Potency result is “inactive”.

For the compound `O=C(O)[C@H](CC(=O)N1C[C@@H]2CCCC[C@H]2C1)Cc1ccccc1`, the Potency result is “inactive”.

Turning to `COc1ccc2nc(NC(=O)Nc3ccccc3)sc2c1`, the Potency is 21.8 µM (active).

In the case of `CCN1/C(=C/C=C/c2sc3ccccc3[n+]2CC)Sc2ccccc21`, the Potency entry was “inactive”.

Consider `CC(C(=O)O)c1ccc(C(=O)c2cccs2)cc1` (stereo not given), for which the Potency was 17.3 µM (active).

`C=C1C(=O)[C@@]23C(CC[C@@H]1[C@H]2O)[C@@]12CO[C@]3(O)[C@@H](O)[C@@H]1C(C)(C)CC[C@@H]2O` (stereo not given in full): the Potency entry is “inactive”.

With `COc1ccc(-c2coc3cc(O)ccc3c2=O)cc1`, the Potency was 15.5 µM (active).

For the compound `O=S(=O)(O)CCSSCCS(=O)(=O)O`, the Potency result is “inactive”.

For `CC(C)Oc1ccc2c(=O)c(-c3ccccc3)coc2c1`, the Potency was 12.3 µM (active).

Take `Oc1ccc(/C=C/c2cc(O)cc(O)c2)cc1`: the Potency is 13.8 µM (active).

`O=C(O)c1cccc(-c2noc(-c3ccccc3F)n2)c1`: the Potency is 3.46 µM (active).

As for `C[C@@H]1CCN(C(=O)CC#N)C[C@H]1N(C)c1ncnc2[nH]ccc12`, the Potency result was “inactive”.

For the compound `CC[C@]1(O)C[C@H]2CN(CCc3c([nH]c4ccccc34)[C@@](C(=O)OC)(c3cc4c(cc3OC)N(C=O)[C@H]3[C@@](O)(C(=O)OC)[C@H](OC(C)=O)[C@]5(CC)C=CCN6CC[C@]43[C@@H]65)C2)C1`, the Potency entry is “inactive”.

In the case of `O=C(c1ccccc1)c1ccc2n1CCC2C(=O)O` (stereo not given), the Potency is 17.3 µM (active).

Turning to `COc1cc2nc(-c3ccc(N4CCN(C)CC4)cc3)nc(NCCN3CCOCC3)c2cc1OC`, the Potency result is “inactive”.

Consider `Cc1[nH]c(C=C2C(=O)Nc3ccccc32)c(C)c1CCC(=O)O`, for which the Potency entry is “inactive”.

As to `CC(C)(C)OC(=O)CN(Cc1ccc(Cl)cc1)Cc1ccc([N+](=O)[O-])s1`, the Potency entry is “inactive”.

Consider `CN(C)c1cc(NC(=O)CNC(C)(C)C)c(O)c2c1C[C@@H]1C[C@H]3[C@H](N(C)C)C(=O)C(C(N)=O)=C(O)[C@@]3(O)C(=O)C1=C2O`, for which the Potency result was “inactive”.

In the case of `O=C(O)Cc1ccc(-c2ccccc2)cc1`, the Potency entry is “inactive”.

With `CC(C(=O)O)c1ccc(C(=O)c2ccccc2)s1` (stereo not given), the Potency was 8.69 µM (active).

With `CC(C(=O)O)c1ccc(-c2ccccc2)c(F)c1` (stereo not given), the Potency result is “inactive”.

For `Cc1ccc(O)c(-n2nc3ccccc3n2)c1`, the Potency was 7.74 µM (active).

Regarding `O=C(/C=C/c1ccc(O)cc1)c1ccc(O)cc1O`, the Potency is 2.45 µM (active).

As for `C[C@@H](O[C@H]1OCCN(Cc2n[nH]c(=O)[nH]2)[C@@H]1c1ccc(F)cc1)c1cc(C(F)(F)F)cc(C(F)(F)F)c1`, the Potency result was “inactive”.

Turning to `CN1CC(=O)N/C1=N/C(=O)Nc1cccc(Cl)c1`, the Potency was 6.9 µM (active).

Regarding `CCC(C(=O)O)c1ccc(N2Cc3ccccc3C2=O)cc1` (stereo not given), the Potency was 6.9 µM (active).

Turning to `O=C(/C=C/c1ccccc1)NCCO`, the Potency entry is “inactive”.

Consider `COc1ccc(NC(=O)/C=C/c2ccc(Cl)cc2)cc1`, for which the Potency is 3.46 µM (active).

With `Nc1ccc(-c2ccc3ccccc3n2)cc1`, the Potency was 6.9 µM (active).

Regarding `Cc1nc(N)sc1-c1ccnc(Nc2ccc(N3CCOCC3)cc2)n1`, the Potency result was “inactive”.

For `Clc1ccccc1-c1nc(-c2ccncc2)no1`, the Potency is 7.74 µM (active).

In the case of `CC(C)OC(=O)CCCC=CC[C@@H]1[C@H](C=C[C@@H](O)COc2cccc(C(F)(F)F)c2)[C@H](O)C[C@@H]1O`, the Potency entry is “inactive”.

Consider `Nc1ccc(N=Nc2ccccc2)c(N)n1`, for which the Potency was 12.3 µM (active).

Take `CC(C(=O)O)c1ccc2c(c1)[nH]c1ccc(Cl)cc12` (stereo not given): the Potency result is “inactive”.

For `Cc1c(NC(=O)c2ccc(C(C)(C)C)cc2)cccc1-c1cn(C)c(=O)c(Nc2ccc(C(=O)N3CCOCC3)cc2)n1`, the Potency entry is “inactive”.
